# Screens as filed in PubChem.
# BL2 CD40 inh: CD40 pathway inhibition in BL2 cells. BL2 NF-kB luciferase reporter, CD40L-induced, 4 h. inhibition, % at 10 µM. 83,000 tested, 0.94% active. AID 1053188;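 active = mean inhibition of at least 50% with a set share of replicates also reaching that level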;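 also: 0% = neutral control wells and 100% = IKK inhibitor VII at 50 µM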
# * = called active by the depositor; ! = not active in a repeat; [ ] = remark or other dose. Only a selection was taken, and hits are over-represented in it overall.
SMILES,BL2 CD40 inh
CCOC(=O)c1c(-c2ccc(C)o2)csc1NC(=O)CN1CCOCC1,-1.2
CCOC(=O)N(C)C[C@@H]1OCc2ccccc2-c2ccccc2C(=O)N([C@H](C)CO)C[C@H]1C,-9.7
Cc1ccc(S(=O)(=O)N[C@@H](Cc2ccccc2)C(=O)CCl)cc1,39.4*
C[C@H](CO)N1C[C@H](C)[C@H](CN(C)S(=O)(=O)c2cccc(F)c2)OCc2ccccc2-c2c(n(C)c3ccccc23)C1=O,-3.5
COc1ccc(S(=O)(=O)Nc2ccc3c(c2)C(=O)N([C@@H](C)CO)C[C@@H](C)[C@H](CN(C)Cc2ccc(C(F)(F)F)cc2)OCCCC[C@H](C)O3)cc1,28.0[25 µM]
C[C@@H]1CCCCO[C@@H](CN(C)CC2CCCCC2)[C@H](C)CN([C@H](C)CO)C(=O)c2cc(NC(=O)Nc3ccc(C(F)(F)F)cc3)ccc2O1,-8.4
CC1(C)CC(C(CC(=O)O)c2ccccc2)CCO1 (stereo not drawn),-3.2
COc1ccc(S(=O)(=O)N2C[C@H](O)COC[C@H]3O[C@H](CC(=O)N[C@@H]4CCN(Cc5ccccc5)C4)CC[C@@H]32)cc1,2.6[25 µM]
COc1ccccc1C(=O)N1C[C@H]2[C@@H](c3ccccc31)[C@@H](CO)N2C(=O)C1CCOCC1,-1.8[25 µM]
COc1cccc(S(=O)(=O)N(C)C[C@H]2OCc3ccccc3-c3c(n(C)c4ccccc34)C(=O)N([C@@H](C)CO)C[C@H]2C)c1,61.1*[25 µM]
CNC[C@@H]1Oc2ccc(NC(=O)NC(C)C)cc2CC(=O)N(C)C[C@@H]1C,-11.0
C[C@@H](NC(=O)[C@H]1N[C@H]2c3ccc(C4=CCCC4)c(=O)n3C[C@H]2[C@@H]1CO)c1ccccc1,1.3[25 µM]
C[C@@H]1CN(C)C(=O)c2ccccc2O[C@@H]1CN(C)S(C)(=O)=O,-1.2
C[C@@H]1CN(C)C(=O)c2cc(N)ccc2O[C@@H]1CN(C)C(=O)OC(C)(C)C,5.8
C[C@H]1CN([C@@H](C)CO)C(=O)CCCn2nncc2CO[C@H]1CN(C)Cc1ccc(Cl)c(Cl)c1,13.3[25 µM]
O=C(c1cc2ccccc2s1)N1CCOCC1,-7.5
Cc1cc(C)nc(NC(N)=NCCc2ccccc2)n1,15.5
Cc1cc(C)nc(NNS(=O)(=O)c2ccc(Cl)cc2)n1,2.7
O=C(C[C@@H]1CC[C@H](NC(=O)C2CC2)[C@@H](CO)O1)Nc1ccccc1,-1.5[25 µM]
CCCCCCCCCCCC1C(=O)C(=O)CC(=O)C1=O,0.4[25 µM]
COc1ccccc1S(=O)(=O)N(C)C[C@H]1OCc2ccccc2-c2ccccc2C(=O)N([C@H](C)CO)C[C@@H]1C,10.8[25 µM]
Cc1ccc(S(=O)(=O)N2CCCC2CNC(=O)c2ccccc2)cc1 (stereo not drawn),-9.2
N#C[C@H]1[C@@H](c2ccc(C#CC3CC3)cc2)[C@@H](CO)N1C(=O)Nc1ccc(F)cc1,1.7
CNC[C@@H]1Oc2ccccc2CC(=O)N(C)C[C@@H]1C,-4.9
C[C@H]1CN(C)C(=O)c2cc(N(C)C)ccc2O[C@@H]1CN(C)C(=O)OC(C)(C)C,8.5
SMILES,BL2 CD40 inh
Cc1nc(-c2ccc(F)cc2)c(CC(=O)N(C)CC(=O)Nc2ccccc2Cl)s1,53.0*
COc1ccc(C(=O)/C=C/C(=O)N(CC(=O)NC2CCCCC2)Cc2ccccc2)c(O)c1,104.7*
COc1cc(CN2CC3(CN(S(=O)(=O)c4cccc(F)c4)C3)c3c([nH]c4cc(OC)ccc34)[C@H]2CO)cc(OC)c1,7.8[25 µM]
CCCNC(=O)Nc1ccc2c(c1)OC[C@H](C)N(S(C)(=O)=O)C[C@@H](C)[C@@H](OC)CN(C)C2=O,-6.6[25 µM]
O=C(c1ccccn1)N1CC[C@@H]2[C@@H](CO)Nc3ccc(-c4ccc(F)cc4)cc3[C@@H]21,-43.9[25 µM]
C[C@H](CO)N1C[C@H](C)[C@@H](CN(C)S(=O)(=O)c2ccsc2)OCc2ccccc2-c2c(n(C)c3ccccc23)C1=O,-5.7
COc1ccc(C#Cc2ccc([C@@H]3[C@@H](CO)N4CCCCN(C)C[C@H]34)cc2)cc1,-53.8[25 µM]
C[C@H]1CN(C)C(=O)c2ccccc2O[C@@H]1CN(C)S(C)(=O)=O,9.5
COc1cccc(S(=O)(=O)N2C[C@@H]3N[C@H](C2)C3c2ccc(/C=C/c3ccccc3)cc2)c1 (stereo partly drawn),45.6*!
CC1(C)CC(NCc2ccncc2)CC(C)(C)N1,5.1
CCOC(=O)c1c(C)c(C(=O)N2CCN(c3ccccc3)CC2)c(C)n1C,8.0
CC12C(=O)OC(=O)C1(C)C1CCC2O1 (stereo not drawn),74.2*[25 µM]
Cc1ccc(S(=O)(=O)CCC(=O)NCCC2=CCCCC2)cc1,47.8*
C[C@H]1CN([C@@H](C)CO)C(=O)c2ccccc2-c2ccccc2CO[C@H]1CN(C)C(=O)[C@@H]1CCCN1C,-11.7[25 µM]
N#C[C@@H]1[C@@H](c2ccc(-c3ccccc3F)cc2)[C@H](CO)N1C(=O)c1ccccn1,-12.2[25 µM]
CCn1c(CNC(=O)C(C)(C)C)nc2ccccc21,4.1
COc1ccc(NC(=O)N2CCCCN3[C@H](CO)[C@@H](c4ccc(C#Cc5ccccn5)cc4)[C@H]3C2)cc1,-11.8
CCCNC(=O)NC[C@H]1[C@H](c2ccc(C3=CCCC3)cc2)[C@@H](CO)N1C(C)=O,1.5
Cc1ccc2nc(N(CCCN(C)C)C(=O)CS(=O)(=O)c3ccccc3)sc2c1,2.0
CC1(C)CC(NS(=O)(=O)c2cccc3ccccc23)CC(C)(C)N1,5.7
COc1ccc(S(=O)(=O)Nc2ccc3c(c2)C(=O)N([C@@H](C)CO)C[C@@H](C)[C@@H](CN(C)Cc2ccc(C(F)(F)F)cc2)OCCCC[C@H](C)O3)cc1,73.4*[25 µM]
C[C@H](CO)N1C[C@H](C)[C@@H](CN(C)Cc2ccncc2)Oc2ccc(NS(=O)(=O)c3ccc(F)cc3)cc2CC1=O,0.1[25 µM]
Cc1ccc2nc(N(CCN3CCOCC3)C(=O)CCS(=O)(=O)c3ccccc3)sc2c1,-33.1
COC(=O)CCCNc1ncccc1[N+](=O)[O-],6.8
O=C(C1CCOCC1)N1CC(=O)N2[C@H](C1)[C@H](c1ccc(C#CCc3ccccc3)cc1)[C@@H]2CO,75.0*[25 µM]
SMILES,BL2 CD40 inh
c1csc(-c2nc3ccccc3s2)c1,-96.8
Cc1nnnn1/C(=C\c1ccccc1)C(=O)OCC(=O)Nc1ccc(Cl)cc1F,78.2*
C[C@H](NC(=O)[C@H]1[C@H](CO)[C@H]2Cn3c(cccc3=O)[C@H]2N1CC1CCCC1)c1ccccc1,4.0
CN(C)c1ccc(NC(=O)c2cnsn2)cc1,65.4*
CCOc1ccc(OCc2cccc(C(=O)N3CCOCC3)c2)cc1,90.2*
C[C@H](CO)N1C[C@H](C)[C@@H](CN(C)S(=O)(=O)c2ccccc2)Oc2ccc(NC(=O)Nc3ccc(C(F)(F)F)cc3)cc2CC1=O,7.4
COc1ccc(C(=O)NCC2CCCN2S(=O)(=O)c2ccccc2)cc1OC (stereo not drawn),3.4
Cc1cccc(S(=O)(=O)N(C)C[C@@H]2OCc3ccccc3-c3c(n(C)c4ccccc34)C(=O)N([C@@H](C)CO)C[C@@H]2C)c1,12.8
O=C(Cc1ccccn1)N1CC(=O)N2[C@@H](CO)[C@H](c3ccc(C#CC4CCCC4)cc3)[C@@H]2C1,-4.3
N#C[C@H]1[C@@H](c2ccc(-c3cccc(F)c3)cc2)[C@@H](CO)N1C(=O)c1cccnc1,12.7[25 µM]
C[C@H]1CN(C)C(=O)Cc2cc(N(C)C)ccc2O[C@H]1CN(C)S(C)(=O)=O,5.5
CN1C(=O)c2cc(NS(C)(=O)=O)ccc2OC[C@H]2O[C@H](CC(=O)NCc3ccccc3)CC[C@@H]21,-13.2[25 µM]
Cc1ccnc(Sc2ccc([N+](=O)[O-])cn2)n1,-15.3
CCOc1ccccc1NC(=O)c1cccc(NC(=O)c2cccnc2)c1,4.2
COc1cccc2sc(N3CCN(C(=O)c4ccc([N+](=O)[O-])o4)CC3)nc12,76.1*
c1ccc2[nH]c(-c3cscn3)nc2c1,-58.4
CCCC(CC)Sc1nc2c([nH]1)c(=S)n(C)c(=O)n2C (stereo not drawn),-45.5
O=C(Nc1nc2c(s1)CCCC2)Oc1ccccc1,-31.8
